From PubChem BioAssay (NCI)
The panel holds about 83,000 compounds, 20% with a hit somewhere; the sample as a whole holds those more often.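 Negative percent growth values reflect cell death: -40 means 40% of the cells present at the start died, and -100 means all died.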 Values without a mark were called inactive. Activity calls are given as the source filed them. Rule for the calls: active = growth percent below 10; inactive = the rest.

Columns and labels:
Test in all cases: NCI-60 one-dose screen, 48 h (100 = growth as untreated, 0 = no growth, -100 = all killed)
Details in all cases: 10 µM
HT29 colon = tested on: HT29 colon
SNB-75 CNS = tested on: SNB-75 CNS
SNB-19 CNS = tested on: SNB-19 CNS
U251 CNS = tested on: U251 CNS
PC-3 prostate = tested on: PC-3 prostate
SK-MEL-5 melanoma = tested on: SK-MEL-5 melanoma
UACC-62 melanoma = tested on: UACC-62 melanoma
LOX IMVI melanoma = tested on: LOX IMVI melanoma
SK-MEL-28 melanoma = tested on: SK-MEL-28 melanoma
SK-MEL-2 melanoma = tested on: SK-MEL-2 melanoma

Compound | growth (HT29 colon) | growth (SNB-75 CNS) | growth (SNB-19 CNS) | growth (U251 CNS) | growth (PC-3 prostate) | growth (SK-MEL-5 melanoma) | growth (UACC-62 melanoma) | growth (LOX IMVI melanoma) | growth (SK-MEL-28 melanoma) | growth (SK-MEL-2 melanoma)
Cc1cc(N(CCCNc2ccnc3cc(Cl)ccc23)Cc2ccc3c(c2)OCO3)nc(N2CCOCC2)n1 | 3.19% (active) | 61.4% | 32.3% | 5.18% (active) | 27.1% | -88.1% (active) | 27.1% | -24.2% (active) | -44.7% (active) | 32.4%
Cc1cc(Cc2cc(C)c(O)c(C)c2)cc(C)c1O | 88.1% | 48% | 66.6% | 49.6% | 75.1% | 38.9% | 53.2% | 43.5% | 70% | 6.12% (active)
Nc1nc(-c2ccccc2Cl)cc(-c2ccc(Cl)cc2Cl)n1 | 36.6% | 30.5% | 78.1% | 65% | 74.2% | 75.2% | 63.1% | 55.4% | 88% | 96.3%
CCN1CCN(c2nc3ccccc3c3c(=O)c4ccccc4sc23)CC1 | 9.96% (active) | 44.5% | 67.2% | 27.9% | 43.7% | 7.43% (active) | 7.97% (active) | 23.5% | 31.1% | 98.5%
CCOC(=O)N1C/C(=C/c2ccc(Cl)cc2)C(=O)/C(=C/c2ccc(Cl)cc2)C1 | -40% (active) | 66% | 77.3% | 12.1% | 49.4% | 88.1% | 67.6% | -56.8% (active) | 105% | 84.7%
O=C(N/N=C\c1cc(Cl)ccc1[N+](=O)[O-])c1ccco1 | 107% | 96% | 102% | 97.4% | 100% | 111% | 101% | 103% | 110% | 117%
COc1ccc(C2CC(c3ccc(N(C)C)cc3)=NN2c2ccc(S(N)(=O)=O)cc2)cc1 (stereo unspecified) | 29.6% | 69.6% | 66.6% | 26.6% | 18.9% | 69.4% | 62.3% | 54.9% | 86.3% | 79.7%
CN1CCC(CNc2cc(C3(C(=O)Nc4cc(C(=O)Nc5ccc(Cl)c(C(F)(F)F)c5)ccc4F)CC3)ncn2)CC1 | -26.6% (active) | 23.1% | -34.1% (active) | -37.5% (active) | -23% (active) | -95.4% (active) | 32.9% | -74.2% (active) | -54.7% (active) | -57.2% (active)
Cc1ccc(NC(=O)NC2CCCCC2)cc1 | 101% | 107% | 102% | 99.7% | 104% | 100% | 105% | 96.3% | 104% | 92%
COc1ccc(/C(=C2\O[C@@H]([C@H]3COC(C)(C)O3)[C@H]3OC(C)(C)O[C@@H]23)c2cc(OC)c(OC)c(OC)c2)cc1O | 107% | 6.11% (active) | 47.4% | 46.2% | 30.6% | 59.6% | 93.2% | 36.9% | 59.6% | 103%
CC1(C)Cc2c(sc3ncn4nc(-c5ccc(O)cc5)nc4c23)CO1 | 111% | 35.5% | 79.9% | 60.6% | 44.4% | 56.7% | 82.5% | 75% | 73.5% | 84.7%
CCOCCOCCOCCOCCOCCOCCOCCOCCOCCO (tested in a mixture with another compound) | -44% (active) | 32.8% | 25.2% | 7.66% (active) | 9.21% (active) | -81.6% (active) | 13.2% | -72.5% (active) | 36.5% | -61.7% (active)
Cc1[nH]nc2c1C(c1cnn(C)c1)C(C#N)=C(N)O2 (stereo unspecified) | 114% | 73.6% | 98.2% | 102% | 91.2% | 105% | 111% | 94.9% | 110% | 93.8%
Cc1cc(O)c(C(C)(C)C)cc1Sc1cc(C(C)(C)C)c(O)cc1C | 97.1% | 54.2% | 81% | 60% | 22.5% | 33.7% | 16.3% | 63.9% |  | 72.6%
COc1ccccc1CNCCN1C(=O)c2ccc3c4c(ccc(c24)C1=O)C(=O)N(CCNCc1ccccc1OC)C3=O | -36.1% (active) | -96.1% (active) | -91.4% (active) | -81.4% (active) | -75.4% (active) | -100% (active) | -93.3% (active) | -82.3% (active) |  | -74.6% (active)
CN(C)C(=S)N/N=C\C=N/NC(=S)N(C)C | 13.5% | 64% | 90.3% | 42.8% | -18.4% (active) | 64.8% | 73.2% | 43.9% |  | 85%
c1ccc([C@H]2CN3CCSC3=N2)cc1 | 101% | -20.8% (active) | 110% | 107% | 98.9% | 103% | 99% | 102% |  | 105%
Clc1ccccc1N=Cc1ccc2c(c1)OCO2 | 96.3% | 95% | 105% | 94.9% | 107% | 107% | 103% | 98.9% | 110% | 108%
N#CC1=C(Nc2ccccc2Cl)SC(c2ccccc2O)NC1=O (stereo unspecified) | 112% | 103% | 111% | 104% | 96.7% | 103% | 103% | 97.5% | 109% | 114%
N#Cc1ncc(Br)c(NC2CCCCCC2)n1 | 120% | 83.8% | 91.5% | 92% | 92.5% | 103% | 95.5% | 101% | 104% | 104%
CCN(CCCCCCCCCCN1CC(=O)N(CCCCCCCCCCN(CC)Cc2ccccc2OC)CC1=O)Cc1ccccc1OC | -57.8% (active) | -15.7% (active) | -20% (active) | -71.1% (active) | -40.9% (active) | -100% (active) | -80.5% (active) | -86.6% (active) |  | -60.6% (active)
Cc1nc2ccccc2c(N)c1-c1cc(C)c2c(C)nc3ccccc3c2n1 | -93.5% (active) | -77.6% (active) | 22.6% | -76.6% (active) | -18.5% (active) | 62.1% | 97% | -84.7% (active) | -90.7% (active) | 96.3%
CN(C)CCN1C(=O)c2cccc3cc(N)cc(c23)C1=O | 9.24% (active) | -5.61% (active) | 24.5% | 18.4% | 12.6% | 8.79% (active) | 13.3% | 6.24% (active) |  | 29.1%
CCCCCCCCCCCCCCCCCCOCC(COCCOCC[N+]1(CCCCCC(=O)[O-])CCCC1)Oc1ncccn1 (stereo unspecified) | 22.7% | 6.6% (active) | 18.5% | 8.23% (active) | 0.371% (active) | 45.3% | 54.4% | 39.9% |  | 70.3%
CC(C)=CCc1ccc(O)c(=O)cc1C(C)C | 28.5% | 12.7% | 41% | 15.5% | 43.7% | -17.2% (active) | 14.3% | 22% | 34.5% | 17.2%
C=C(Cl)[C@@](Cl)(CBr)CC[C@@H](Br)C(C)(C)Cl | -88.2% (active) | -96.8% (active) | -74.9% (active) | -97.9% (active) | -92.7% (active) | 87.9% | -25.9% (active) | 94.5% |  | -30.8% (active)
C=C(NC(=O)C(=C)NC(=O)c1csc(C2=NC3c4csc(n4)C4NC(=O)c5csc(n5)C(C(C)(O)C(C)O)NC(=O)C5CSC(=N5)/C(=C/C)NC(=O)C(C(C)O)NC(=O)c5csc(n5)C3(CC2)NC(=O)C(C)NC(=O)C(=C)NC(=O)C(=C)NC(=O)C(C(C)C)NC2C=Cc3c(C(C)O)cc(nc3C2O)C(=O)OC4C)n1)C(N)=O (stereo unspecified) | -2.13% (active) | -10.9% (active) | 16.8% | -46% (active) | 9.64% (active) | -56.2% (active) | 5.94% (active) | -52.7% (active) |  | -17.7% (active)
